NIH3T3 tox: Cytotoxic Profiling in NIH 3T3 Cell Line of Diverse Libraries Using Quantitative High-Throughput Screening; 4.3% of 94,000 active; NIH 3T3 viability, CellTiter-Glo ATP luminescence, 48-72 h; Potency, µM (series often up to 96.7 µM), inactives show at the highest dose activity change, negative = cytotoxicity, usual class: inhibitors; further: nearly all actives have a fitted effect of over 55% in size
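Cytotoxicity is measured as loss of cellular ATP: NIH 3T3 cells (400/well) are exposed to compound for 48 or 72 hr at 37 °C, then CellTiter-Glo luminescence is imaged after 10 min at room temperature.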
GPT2 inhibitor: Primary qHTS assay for inhibitors of Glutamate pyruvate transaminase 2 (GPT2) | Alanine aminotransferase 2 (Homo sapiens), Q8TD30 | Recombinant GPT2, coupled pyruvate oxidase/HRP Amplex Red fluorescence | Potency, µM (titrated, usually from 57.7 µM), for inactives: at the top dose activity change, negative = inhibition, hits mostly inhibitors | 0.25% of 100,000 active | AID 1671188, 2021; further: nearly all actives have a fitted effect of over 60% in size
Target sequence (Q8TD30 whole entry, looked up): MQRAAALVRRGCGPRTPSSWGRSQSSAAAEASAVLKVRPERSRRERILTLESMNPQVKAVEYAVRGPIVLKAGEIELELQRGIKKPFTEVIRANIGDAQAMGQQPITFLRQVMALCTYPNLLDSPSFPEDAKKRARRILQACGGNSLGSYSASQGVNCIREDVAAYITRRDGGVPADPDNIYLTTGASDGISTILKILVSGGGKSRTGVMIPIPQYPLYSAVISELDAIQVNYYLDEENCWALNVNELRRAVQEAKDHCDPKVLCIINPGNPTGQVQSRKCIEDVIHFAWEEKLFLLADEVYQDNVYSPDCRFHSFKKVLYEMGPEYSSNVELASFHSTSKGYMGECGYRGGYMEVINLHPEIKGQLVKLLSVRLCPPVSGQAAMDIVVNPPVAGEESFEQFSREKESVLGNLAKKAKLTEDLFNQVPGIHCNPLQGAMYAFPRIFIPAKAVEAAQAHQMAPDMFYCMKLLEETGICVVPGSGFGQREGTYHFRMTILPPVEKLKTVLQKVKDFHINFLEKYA
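Inhibition is scored from Amplex Red fluorescence generated when pyruvate oxidase and HRP act on pyruvate released by GPT2. Reactions contain 10ng/uL enzyme, 250uM a-KG and 2mM L-alanine and run 30 min at room temperature.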
Luciferase inh: Firefly luciferase inhibition profiling of diverse chemical library using quantitative high-throughput screening; Luciferin 4-monooxygenase (Photinus pyralis), P08659; purified P. pyralis luciferase, luminescence, biochemical; Potency, µM (series often up to 115 µM), usual class: inhibitors; 2.5% of 76,000 active; AID 1347043, 2019; further: nearly all actives have a fitted effect of over 65% in size
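Purified 10nM P. pyralis luciferase with 10uM D-luciferin and 10uM ATP in 50mM Tris acetate pH 7.5, 10mM Mg acetate, 0.01% Tween-20, 0.05% BSA. qHTS titration; luminescence read by CCD imager.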
hNpr1 antagonist: Natriuretic polypeptide receptor (hNpr1) antagonism - Primary qHTS; Atrial natriuretic peptide receptor 1 (Homo sapiens), P16066; HEK293 hNpr1 GloSensor cGMP, ANP-stimulated luminescence; Potency, µM (highest dose often 46.3 µM), without a hit: at the top dose activity change, negative = inhibition, most hits filed as inhibitors; 1.6% of 76,000 active; calls by dose curve; further: nearly all actives have a fitted effect of over 60% in size
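Compound pre-incubated 30 min at room temperature on GloSensor-loaded HEK293 cells stably carrying hNpr1 and the pGS-40F cGMP biosensor. Stimulation uses hNppA at 0.1 nM final; luminescence is taken at baseline and 20 min post-agonist.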
HEK293 tox: Cytotoxic Profiling in HEK 293 Cell Line of Diverse Libraries Using Quantitative High-Throughput Screening. HEK 293 viability, ATP luminescence (CellTiter-Glo), 48-72 h. Potency, µM (doses to about 115 µM), inactives show top-dose activity change, negative = cytotoxicity, actives largely listed as inhibitors. 6.6% of 94,000 active. AID 1345083, 2018; further: nearly all actives have a fitted effect of over 60% in size
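Viability of HEK 293 cells, plated at 250 cells/well, was judged by cellular ATP after compound treatment for 48 or 72 hr. Luminescence was imaged 10 min after CellTiter-Glo addition at room temperature.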
The depositor's hits bear a star; i = inactive; ? = inconclusive; . = not tested or not shown; [ ] = another dose, or the depositor's remark. An excerpt weighted towards active compounds, which were near 10% of everything screened. Unless noted, the call rests on the fitted dose curve; in most records, active means well fitted curve in the direction sought with a large enough effect; inconclusive means small, poorly fitted or top-dose-only effect, or another doubt; inactive means no such curve, though single readings can be large; an effect the other way counts as inactive or inconclusive. On the % scale 0 is the no-effect control and ±100 the full control effect; potency means the concentration at half of the fitted maximal effect.

SMILES	NIH3T3 tox	GPT2 inhibitor	Luciferase inh	hNpr1 antagonist	HEK293 tox
COCCNc1ncc(-c2cccc(N[S+](C)(=O)[O-])c2)c2c1OCC2	?	i	63µM*	3%[70.6 µM]	?
CC(C)NC(=O)N1CCCCCC1CN1CCCC1 (centres undefined)	-12%	i	i	-4%	-13%
c1cncc(-c2cnc3n[nH]c(-c4ccc5c(c4)OCO5)c3n2)c1	?	0%[88.5 µM]	i	-18%[70.6 µM]	28µM*
O=C(O)Cn1ccc2cc(OCC3CCN(C(=O)Cc4ccccc4)CC3)cnc21	100µM*	-4%[88.5 µM]	i	-1%[70.6 µM]	-13%[172 µM]
Cc1cc(CC(=O)O)c(C)n1-c1ccc(Cl)cc1	.	-27%	.	.	.
O=C(c1ccc2c(c1)OCO2)N1CCC2(CC1)N=C(c1ccc(Cl)cc1)NO2	-17%	-8%	i	?	?
c1ccc(OCc2noc(-c3ccc(NCC4CCCCO4)nc3)n2)cc1 (centres undefined)	?	4%	?	-20%	?
O=C(Nc1cccc(-c2nnc3n2CCCC3)c1)c1cc(F)cc(F)c1	?	i	i	0%	-25%
CC(C)c1nc2c(c(-c3ccc(O)cc3)n1)CCN(Cc1ccc(OC(F)(F)F)cc1)CC2	?	i	i	6%	?
Cc1ccc(-c2nnc3ccc(N(C)c4cccc(C)c4)nn23)nc1	?	2%[88.5 µM]	i	-1%[70.6 µM]	56µM*
COc1cccc(C(=O)NC2CCN(c3nccc(Nc4ccccc4OC)n3)CC2)c1	?	2%	.	.	40µM*
CC(C)c1ccc(CN2CC(CNC(=O)c3cnn(C)c3)C3(C2)CN(c2ccccc2)C3)cc1 (centres undefined)	?	i	i	-3%	79µM*
O=C(NCCN1CCCCC1)c1ccc(-c2ccc(N3CCSCC3)nc2)cc1	28µM*	i	i	-21%	35µM*
CC1=C[C@@H](CNC(=O)CC(C)(C)CC(=O)O)[C@H](C(C)C)C[C@H]1Cc1nc2ccc(F)cc2[nH]1	-1%	i	i	3%	-4%
Cc1cnc(C(=O)N2CCCCCCNC(=O)[C@@H]3C[C@@H](C(=O)N4CCc5ccccc5C4)C[C@@H]32)cn1	-22%	-12%	i	-4%	?
O=C(c1ccccc1F)N1CCC2(CC1)CN(Cc1ccccc1)CC2CO (centres undefined)	?	-3%	i	-15%	79µM*
COc1cccc(N2CCN(c3nc(C(=O)NCc4ccco4)cs3)CC2)c1	?	-22%	i	-9%	45µM*
CC(=O)Nc1cccc(-c2n[nH]c3c2CC(=O)N(CC2CC2)C3)c1	?	i	i	-9%[70.6 µM]	?
COCCN1Cc2[nH]nc(-c3ccc(OC)c(F)c3)c2CC1=O	79µM*	-5%[88.5 µM]	i	3%[70.6 µM]	2%[172 µM]
CN1C[C@H](C(=O)Nc2cccc(Cl)c2)C[C@H]1c1cccc(C(F)(F)F)c1	32µM*	-13%[88.5 µM]	i	-22%[70.6 µM]	35µM*
O=C(c1cc2n(n1)CC(c1ccc(Br)cc1)OC2)N1CCOCC1 (centres undefined)	40µM*	?	i	-11%	28µM*
CCN1C(=O)C2CC3(CCN(C(=O)c4c[nH]c5ccccc45)CC3)CN2C1=O (centres undefined)	-26%	?	i	3%	-15%
O=c1ncn(Cc2ccccc2)c2ccc(-c3ccc(F)cc3F)nc12	89µM*	-11%[88.5 µM]	i	-2%[70.6 µM]	-13%[172 µM]

Compound activity from PubChem.
